Some targets named below: RELARELA (p65 homodimer) (Homo sapiens, UniProt Q04206 1-307); p50p50 homodimer (Homo sapiens, UniProt P19838 7-356); RELB subunit;p50 subunit (Homo sapiens;Homo sapiens, UniProt Q01201;P19838 120-401;7-356).
What all share (assay): protein binding microarray; high values mean tight binding
Conditions in all cases: dsDNA, one strand shown

For a further assay, the target named is T1, p52p52 homodimer (Homo sapiens, UniProt Q00653 4-332).
T1 sequence: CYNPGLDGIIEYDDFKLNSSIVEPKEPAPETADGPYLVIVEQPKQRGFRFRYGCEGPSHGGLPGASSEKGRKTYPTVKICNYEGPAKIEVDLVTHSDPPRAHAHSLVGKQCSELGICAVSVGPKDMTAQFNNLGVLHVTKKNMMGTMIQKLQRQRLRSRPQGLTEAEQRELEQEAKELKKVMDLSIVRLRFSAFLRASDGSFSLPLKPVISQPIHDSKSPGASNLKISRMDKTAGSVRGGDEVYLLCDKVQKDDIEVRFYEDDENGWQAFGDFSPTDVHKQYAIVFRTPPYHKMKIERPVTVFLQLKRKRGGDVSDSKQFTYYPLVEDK

The target in assay [1] is RELA (p65) subunit of heterodimer;p50 subunit (Homo sapiens;Homo sapiens, UniProt Q04206;P19838 1-307;7-356).
In assay [2] the target is RELA (p65) subunit of heterodimer;p52 subunit (Homo sapiens;Homo sapiens, UniProt Q04206;Q00653 1-307;4-332).
For a further assay, the target named is T2, RELB subunit;p52 subunit (Homo sapiens;Homo sapiens, UniProt Q01201;Q00653 120-401;4-332).
T2 sequence 1: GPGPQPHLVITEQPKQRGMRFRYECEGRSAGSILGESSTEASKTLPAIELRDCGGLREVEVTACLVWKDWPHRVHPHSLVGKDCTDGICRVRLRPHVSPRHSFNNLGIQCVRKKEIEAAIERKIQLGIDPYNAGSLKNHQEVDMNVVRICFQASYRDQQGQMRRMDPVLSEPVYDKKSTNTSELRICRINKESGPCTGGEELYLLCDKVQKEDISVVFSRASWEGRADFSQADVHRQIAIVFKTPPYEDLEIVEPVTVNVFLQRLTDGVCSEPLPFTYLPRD
T2 sequence 2: T1 sequence

The target in assay [3] is C-Rel subunit;p50 subunit (Homo sapiens;Homo sapiens, UniProt Q04864;P19838 1-285;7-356).
Assay [4] deals with T3, C-Rel subunit;p52 subunit (Homo sapiens;Homo sapiens, UniProt Q04864;Q00653 1-285;4-332).
T3 sequence 1: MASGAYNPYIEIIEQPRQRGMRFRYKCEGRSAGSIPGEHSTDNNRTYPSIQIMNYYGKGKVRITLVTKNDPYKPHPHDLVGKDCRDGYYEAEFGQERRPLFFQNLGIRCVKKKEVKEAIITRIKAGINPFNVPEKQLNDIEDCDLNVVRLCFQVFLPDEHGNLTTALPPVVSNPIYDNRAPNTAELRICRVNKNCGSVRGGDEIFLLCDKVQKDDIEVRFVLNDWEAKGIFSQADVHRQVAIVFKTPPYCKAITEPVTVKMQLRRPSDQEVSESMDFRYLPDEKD
T3 sequence 2: T1 sequence

Our source for the binding signal values is PMC3218832.

p50p50 homodimer, sequence (P19838 7-356): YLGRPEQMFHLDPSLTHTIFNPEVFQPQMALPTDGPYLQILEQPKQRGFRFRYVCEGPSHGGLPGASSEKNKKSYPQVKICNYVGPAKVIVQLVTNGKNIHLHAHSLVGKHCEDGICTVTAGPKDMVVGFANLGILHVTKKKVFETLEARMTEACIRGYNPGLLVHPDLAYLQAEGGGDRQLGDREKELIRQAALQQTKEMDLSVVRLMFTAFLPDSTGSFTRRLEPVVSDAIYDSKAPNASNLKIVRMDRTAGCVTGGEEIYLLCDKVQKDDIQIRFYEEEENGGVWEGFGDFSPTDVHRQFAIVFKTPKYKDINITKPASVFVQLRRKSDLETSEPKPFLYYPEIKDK
RELARELA (p65 homodimer), sequence (Q04206 1-307): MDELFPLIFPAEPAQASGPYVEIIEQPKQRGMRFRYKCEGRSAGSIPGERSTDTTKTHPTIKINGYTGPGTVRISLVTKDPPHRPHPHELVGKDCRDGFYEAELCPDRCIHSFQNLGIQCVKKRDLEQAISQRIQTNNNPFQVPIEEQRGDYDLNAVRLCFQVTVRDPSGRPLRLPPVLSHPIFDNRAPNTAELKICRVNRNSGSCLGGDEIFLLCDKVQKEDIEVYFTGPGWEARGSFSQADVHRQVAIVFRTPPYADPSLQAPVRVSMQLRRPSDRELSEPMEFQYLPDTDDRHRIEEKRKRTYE
RELA (p65) subunit of heterodimer;p50 subunit, sequence (Q04206 1-307, chain 1 of 2): as the sequence (Q04206 1-307) above
RELA (p65) subunit of heterodimer;p50 subunit, sequence (P19838 7-356, chain 2 of 2): as the sequence (P19838 7-356) above

On to AAGTGTATCCC, for which the binding signal with RELARELA (p65 homodimer) is -0.0644 z-score; with p50p50 homodimer, -0.719 z-score; with p52p52 homodimer, -0.379 z-score; in assay [1] it was -0.553 z-score; in assay [2], -0.504 z-score; with RELB subunit;p50 subunit it was -0.584 z-score. Besides, the binding signal was -0.4 z-score with RELB subunit;p52 subunit, -0.695 z-score in assay [3] and -0.382 z-score in assay [4].
In the case of GAATATATCCC, the binding signal is 0.0475 z-score with RELARELA (p65 homodimer); -0.184 z-score with p50p50 homodimer; -0.107 z-score in the assay with p52p52 homodimer; -0.275 z-score in assay [1]; -0.268 z-score in assay [2]; -0.131 z-score with RELB subunit;p50 subunit. The binding signal is -0.295 z-score with RELB subunit;p52 subunit, -0.368 z-score in assay [3] and -0.351 z-score in [4].
For the sequence CGAATACCCCT, the binding signal in the assay with RELARELA (p65 homodimer) is 0.147 z-score; with p50p50 homodimer it was 1.13 z-score; with p52p52 homodimer, 0.86 z-score; in assay [1] it was 1.17 z-score; in assay [2], 1.12 z-score; with RELB subunit;p50 subunit, 1.03 z-score. Also, the binding signal amounted to 1.63 z-score with RELB subunit;p52 subunit, 0.876 z-score in [3] and 0.881 z-score in assay [4].
Regarding GGGAATCTCCT, the binding signal with RELARELA (p65 homodimer) came out at 2.57 z-score; in the assay with p50p50 homodimer, 0.441 z-score; with p52p52 homodimer, 1.08 z-score; in assay [1], 0.896 z-score; in assay [2], 0.912 z-score; in the assay with RELB subunit;p50 subunit, 0.367 z-score. Also, the binding signal with RELB subunit;p52 subunit turned out to be 0.827 z-score; in assay [3], 0.987 z-score; in [4] it was 1.35 z-score.
For CGGGATGCCCC, the binding signal came to 1.39 z-score with RELARELA (p65 homodimer); 0.572 z-score in the assay with p50p50 homodimer; 2.24 z-score with p52p52 homodimer; 1.51 z-score in assay [1]; 1.6 z-score in assay [2]; 1.24 z-score in the assay with RELB subunit;p50 subunit. Moreover, the binding signal was determined as 1.28 z-score with RELB subunit;p52 subunit, 0.949 z-score in assay [3] and 1.61 z-score in [4].
Take GAAGGCCCCCC: the binding signal in the assay with RELARELA (p65 homodimer) was -1.44 z-score; with p50p50 homodimer it was 0.635 z-score; with p52p52 homodimer, 0.244 z-score; in [1] it was 0.456 z-score; in assay [2], 0.62 z-score; in the assay with RELB subunit;p50 subunit, 0.366 z-score. Besides, the binding signal with RELB subunit;p52 subunit came out at 0.671 z-score; in assay [3] it was 0.408 z-score; in [4], 0.0615 z-score.
Turning to CGAAGTTCCCT, the binding signal worked out at 0.618 z-score with RELARELA (p65 homodimer); 0.819 z-score with p50p50 homodimer; 0.347 z-score with p52p52 homodimer; 0.834 z-score in assay [1]; 0.752 z-score in assay [2]; 0.603 z-score in the assay with RELB subunit;p50 subunit. Besides, the binding signal with RELB subunit;p52 subunit came out at 0.672 z-score; in assay [3], 0.425 z-score; in assay [4], 0.379 z-score.
In the case of GGGGTAACCCT, the binding signal with RELARELA (p65 homodimer) came to 1.24 z-score; with p50p50 homodimer it was 0.343 z-score; with p52p52 homodimer, 1.02 z-score; in assay [1], 0.666 z-score; in [2], 1.02 z-score; with RELB subunit;p50 subunit, 0.227 z-score. Also, the binding signal in the assay with RELB subunit;p52 subunit was 0.871 z-score; in assay [3] it was 0.285 z-score; in assay [4] it was 0.871 z-score.
On to AAATGTATCCT, for which the binding signal in the assay with RELARELA (p65 homodimer) was -0.258 z-score; with p50p50 homodimer it was -1.3 z-score; with p52p52 homodimer, -0.661 z-score; in assay [1] it was -0.932 z-score; in assay [2] it was -0.782 z-score; in the assay with RELB subunit;p50 subunit, -0.907 z-score. Moreover, the binding signal with RELB subunit;p52 subunit was -0.763 z-score; in [3] it was -1.32 z-score; in assay [4] it was -0.746 z-score.
As for AGATAAGCCCT, the binding signal with RELARELA (p65 homodimer) was -0.464 z-score; in the assay with p50p50 homodimer, -1.05 z-score; with p52p52 homodimer it was -0.697 z-score; in assay [1], -0.764 z-score; in [2], -0.927 z-score; with RELB subunit;p50 subunit, -1.1 z-score. In addition, the binding signal in the assay with RELB subunit;p52 subunit was -0.798 z-score; in assay [3], -0.985 z-score; in assay [4] it was -0.712 z-score.
As for AAGGGCGTCCT, the binding signal with RELARELA (p65 homodimer) was -1.14 z-score; with p50p50 homodimer, -1.28 z-score; with p52p52 homodimer it was -0.61 z-score; in [1], -1.06 z-score; in assay [2], -0.909 z-score; with RELB subunit;p50 subunit it was -0.994 z-score. For the same sequence, the binding signal is -0.788 z-score with RELB subunit;p52 subunit, -1.25 z-score in assay [3] and -0.659 z-score in [4].
Regarding CGAGTGCTCCT, the binding signal in the assay with RELARELA (p65 homodimer) was -0.962 z-score; with p50p50 homodimer it was -2.12 z-score; with p52p52 homodimer, -0.788 z-score; in [1], -1.11 z-score; in assay [2], -1.03 z-score; in the assay with RELB subunit;p50 subunit, -1.37 z-score. The binding signal with RELB subunit;p52 subunit is -0.983 z-score; in assay [3], -1.63 z-score; in [4] it was -0.978 z-score.
GGAAAGTTCCC: the binding signal amounted to 2.6 z-score with RELARELA (p65 homodimer); 0.736 z-score with p50p50 homodimer; 0.736 z-score with p52p52 homodimer; 1.29 z-score in assay [1]; 1.02 z-score in assay [2]; 0.762 z-score in the assay with RELB subunit;p50 subunit. Also, the binding signal with RELB subunit;p52 subunit worked out at 0.686 z-score; in assay [3] it was 0.966 z-score; in assay [4], 0.929 z-score.
As to CAGTGGTCCCC, the binding signal in the assay with RELARELA (p65 homodimer) is -0.00968 z-score; in the assay with p50p50 homodimer, 0.538 z-score; in the assay with p52p52 homodimer, 0.29 z-score; in assay [1], 0.247 z-score; in [2] it was 0.212 z-score; with RELB subunit;p50 subunit, 0.612 z-score. For the same sequence, the results for the binding signal (with RELB subunit;p52 subunit; in assay [3]; in [4]) were 0.412 z-score, 0.329 z-score and 0.0114 z-score, respectively.
With GAAGAGTTCCC, the binding signal with RELARELA (p65 homodimer) was 0.742 z-score; with p50p50 homodimer, 0.281 z-score; with p52p52 homodimer, -0.0634 z-score; in assay [1] it was 0.27 z-score; in assay [2], 0.0483 z-score; with RELB subunit;p50 subunit it was 0.132 z-score. In addition, the values for the binding signal (with RELB subunit;p52 subunit; in assay [3]; in [4]) were -0.0744 z-score, 0.46 z-score and 0.057 z-score, respectively.
